Data reported in paper PMC4336329 (PLoS ONE, 2015).
Hit rate of the full screen: of about 310,000 compounds, about 2,200 (0.71%) showed an effect of 50% or more. The effect is printed as a negative number. Shown is part of a subset that was picked to be rich in strong results.

Target: human ether-à-go-go-related gene (hERG) potassium channel (human, UniProt Q12809)
Experiment: primary screen, population patch clamp on CHO cells stably expressing hERG; higher = less effect of the substance

human ether-à-go-go-related gene (hERG) potassium channel, sequence (Q12809 whole entry, looked up): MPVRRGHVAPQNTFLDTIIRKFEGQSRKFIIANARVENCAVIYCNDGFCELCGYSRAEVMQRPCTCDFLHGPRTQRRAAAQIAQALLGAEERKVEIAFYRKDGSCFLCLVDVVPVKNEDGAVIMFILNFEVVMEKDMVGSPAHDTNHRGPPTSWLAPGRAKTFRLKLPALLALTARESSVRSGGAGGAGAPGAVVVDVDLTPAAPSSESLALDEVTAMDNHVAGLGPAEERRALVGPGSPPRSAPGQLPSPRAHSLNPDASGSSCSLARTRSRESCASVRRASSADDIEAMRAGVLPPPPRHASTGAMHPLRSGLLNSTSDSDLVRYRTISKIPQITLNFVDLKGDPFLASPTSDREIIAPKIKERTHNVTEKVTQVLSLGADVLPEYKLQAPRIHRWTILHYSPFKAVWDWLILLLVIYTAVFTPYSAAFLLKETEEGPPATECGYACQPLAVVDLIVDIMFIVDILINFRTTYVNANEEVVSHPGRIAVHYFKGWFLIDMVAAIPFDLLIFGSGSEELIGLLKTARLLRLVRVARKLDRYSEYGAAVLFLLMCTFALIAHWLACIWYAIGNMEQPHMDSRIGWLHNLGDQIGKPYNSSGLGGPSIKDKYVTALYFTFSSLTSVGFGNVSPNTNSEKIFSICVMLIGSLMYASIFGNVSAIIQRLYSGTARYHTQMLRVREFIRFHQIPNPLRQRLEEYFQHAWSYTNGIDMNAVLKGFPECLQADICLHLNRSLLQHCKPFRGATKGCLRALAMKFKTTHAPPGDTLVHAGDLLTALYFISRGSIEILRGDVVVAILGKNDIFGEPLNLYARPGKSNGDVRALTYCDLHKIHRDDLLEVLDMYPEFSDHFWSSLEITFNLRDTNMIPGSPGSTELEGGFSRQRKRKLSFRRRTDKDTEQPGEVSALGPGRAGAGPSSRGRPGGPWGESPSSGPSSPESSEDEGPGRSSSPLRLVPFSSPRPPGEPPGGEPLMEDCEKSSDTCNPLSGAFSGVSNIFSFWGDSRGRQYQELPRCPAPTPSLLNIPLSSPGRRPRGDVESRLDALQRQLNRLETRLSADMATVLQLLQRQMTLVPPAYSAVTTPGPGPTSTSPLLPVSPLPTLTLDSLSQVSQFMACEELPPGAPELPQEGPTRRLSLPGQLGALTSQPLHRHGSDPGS

SMILES	hERG current change (%, negative = inhibition) at 1uM
COc1ccc(CC(=O)Nc2c(C(=O)N3CCN(c4ncccn4)CC3)oc3ccccc23)cc1	-21.4%
CCCCN(C)CCNC(=O)CN1C(=O)CSc2ccc(S(=O)(=O)N3CCCCC3)cc21	-6.21%
CC(C(=O)N1CCN(c2ccccc2)CC1)c1ccc([N+](=O)[O-])cc1 (centres unmarked)	-12.2%
O=C(CN1CCN(C(=O)c2c(F)cccc2F)CC1)Nc1ccccc1C(F)(F)F	3.09%
O=C(O)C1CC=CCC1C(=O)N1CCCC1 (centres unmarked)	-1.33%
O=[N+]([O-])c1ccc(C(O)CN2CCN(C/C=C/c3ccccc3)CC2)cc1 (centres unmarked)	-85.5%
O=C(CSc1nnc(-c2ccc(Br)cc2)n1CCc1ccccc1)NC1CCS(=O)(=O)C1 (centres unmarked)	-60.7%
Cc1cc(=O)n2nc(N3CCC(C(=O)NCc4cccnc4)CC3)sc2n1	6.87%
O=C(CN(C(=O)CCC(=O)Nc1nccs1)c1ccc2c(c1)OCO2)NCc1ccc(F)cc1	9.89%
O=C(NC1CCCC1)C(c1ccccn1)N(Cc1ccccc1F)C(=O)c1csnn1 (centres unmarked)	10.7%
Cc1ccc(-n2c(=O)cc(N3CC(C)OC(C)C3)[nH]c2=O)cc1 (centres unmarked)	10.6%
COc1ccc(CN2CCCC(C(=O)c3ccc(Cl)cc3)C2)c(OC)c1 (centres unmarked)	-53.6%
O=C(CN1CCOCC1)Nc1ccc(Br)cc1C(=O)c1ccccc1	-3.67%
O=C1NC(Cc2ccccc2)c2nc3ccc(Cl)cc3c(=O)n2-c2ccc(Cl)cc21 (centres unmarked)	10.4%
CC(=O)c1cc(F)c(N2CCN(C(=O)COc3ccc(F)cc3)CC2)cc1C	-38.2%
COc1ccc(CCNC(=O)c2cc3c(=O)n4ccccc4nc3n(CCCN3CCOCC3)c2=N)cc1	-88.9%
CC(C)CN(C(=O)CN1CCN(S(=O)(=O)c2ccccc2)CC1)c1c(N)n(CC(C)C)c(=O)[nH]c1=O	-2.18%
O=C1C=C(c2ccc(-c3ccccc3)cc2)C[C@@H](c2ccc(F)cc2)C1	6.09%
CCc1ccc(NC(=O)Nc2cc(C(=O)O)ccc2N2CC3CC(C2)c2cccc(=O)n2C3)cc1 (centres unmarked)	19.5%
O=C(NCCN1CCOCC1)/C(=C\c1ccc(Br)cc1)NC(=O)c1cccs1	-54%
COc1ccc(OCCNC(=O)/C=C/c2ccc([N+](=O)[O-])cc2)cc1	-59.9%
CC(=O)N/N=C/c1cc(C)n(-c2ccc(Br)cc2)c1C	1.14%

SMILES	hERG current change (%, negative = inhibition) at 1uM
CC(C)C[C@@H](CO)NC(=O)CC[C@H](NC(=O)OC(C)(C)C)C(=O)N(Cc1ccccc1)Cc1ccccc1	16%
COc1cc(OC)c(OC)cc1CN1CCCC(C(=O)c2ccc3c(c2)OCO3)C1 (centres unmarked)	-27.7%
CSc1ccc(CN2CCC(Oc3ccc(C(=O)N4CCCC4)cc3)CC2)cc1	-56.4%
Cc1nc2ccccc2n1C1CCN(CC(=O)NCc2ccc(F)cc2)CC1	-23.3%
Cc1ccc(C(=O)N/C(=C\c2ccc(-c3ccc(Br)cc3)o2)C(=O)NC2CCS(=O)(=O)C2)cc1 (centres unmarked)	7.85%
COc1ccc(N2CCN(CCC(=O)c3ccc4ccccc4c3)CC2)cc1	11.4%
COC(=O)C1=C(c2cc3ccccc3o2)C[C@@H]2CC[C@H]1N2C(=O)NC1CCCCC1	-7.33%
O=C1CCCN1CCCNS(=O)(=O)c1ccc(F)c(F)c1	13.5%
CCc1nnc(NC(=O)C2COc3ccccc3O2)s1 (centres unmarked)	2.41%
N#CC1=C(N)Oc2nc[nH]c(=O)c2C1c1cccs1 (centres unmarked)	17.3%
Cc1cc(C)c2nc(C(F)(F)F)nc(NCCCN3CCOCC3)c2c1	9.96%
CCOc1ccc(N2C(=O)CC(NCCNc3ccc([N+](=O)[O-])cn3)C2=O)cc1 (centres unmarked)	-37.8%
CCC(=O)Nc1ccc(Oc2ccc3c(c2)C(=O)N(c2ccc(O)cc2)C3=O)cc1	13.7%
COc1cc(CCC(=O)OCC(=O)Nc2ccc(F)c(F)c2)cc(OC)c1OC	3.59%
Fc1cccc(CCN2C(=S)NC[C@@H]2CC2CCCCC2)c1	8.53%
Cc1c(CN(C)C)c2c(n1Cc1ccccc1)C(=O)c1ccc(Br)cc1-2.Cl	-16.4%
CCOc1cc(CO)cc(Br)c1OCC(=O)Nc1ccccc1C	6.36%
Cc1cc(C)n(-c2nc(-c3ccccc3)cs2)n1	1.91%
O=C(O)C(=O)O.c1ccc(-c2ccccc2OCCCN2CCCCC2)cc1	-69.1%
CSc1oc(-c2ccc(F)cc2)nc1S(=O)(=O)c1ccccc1	-1.68%
COC(=O)c1ccc(NC(=O)c2cc[n+]([O-])cc2)cc1	10.9%
Cc1cc(NC(=O)Cc2ccccc2C)no1	10.2%

SMILES	hERG current change (%, negative = inhibition) at 1uM
Cc1ccc(S(=O)(=O)N2CCN(CC(=O)N/N=C\c3ccncc3)CC2)cc1	-26.2%
O=C(CCCNC(=O)/C(=C/c1ccc(Br)cc1)NC(=O)c1ccccc1)OCc1ccccc1	-2.58%
CC(=O)N1CCN(c2ccccc2NC(=O)Cc2ccc(Cl)cc2)CC1	-17.2%
CCN1/C(=C/c2ccc3ccc(C)cc3[n+]2CC)Sc2ccccc21.[I-]	-63.6%
CSCCC(/C(O)=C(\C#N)c1nc2ccccc2[nH]1)N1C(=O)c2ccccc2C1=O (centres unmarked)	5.68%
CNC(=S)N1CCN(c2ccc([N+](=O)[O-])cc2)CC1	-40.5%
CCOC(=O)c1cnc2ccc(OCC)cc2c1NCc1ccccc1	-12.8%
O=C(c1ccco1)N1CCCN(Cc2nc(Cc3ccccc3)no2)CC1	1.8%
COCc1cc(Sc2ccc(OC)cc2)nc(-c2ccccc2)n1	16.2%
CCCN(CCC)CC(O)COc1ccccc1C(=O)Nc1ccccc1.Cl (centres unmarked)	-35.8%
CCn1c(N2CCN(C(=O)/C=C/c3ccccc3)CC2)nc2ccccc21	-77.4%
CCN(CC)CCn1c(SCC(=O)NCc2ccco2)nc2c(sc3ccccc32)c1=O	-50.4%
CCCCCCn1c(CN2CCN(Cc3ccccc3)CC2)nc2c1c(=O)n(C)c(=O)n2C	-47.2%
O=C1CN(S(=O)(=O)c2cccc(C(=O)O)c2)c2ccccc2N1	11.3%
Cn1c(N)c(C(=O)COC(=O)CSc2ccc(Cl)cc2)c(=O)n(C)c1=O	-2.13%
[Cl-].[NH3+]CCCn1c(C(=O)c2ccc(Cl)cc2)c2ccc(C(F)(F)F)cc2[n+]1[O-]	-80.9%
COCc1ccc(C(=O)N(C)CC2CCCN(CCc3ccc(Cl)cc3)C2)o1 (centres unmarked)	-65.1%
COc1ccc(C)cc1S(=O)(=O)NCC(c1ccc2c(c1)OCO2)N1CCOCC1 (centres unmarked)	5.86%
Cc1cccc(CN2C[C@]34C=C[C@@H](C[C@@H]3S2(=O)=O)O4)c1	10.3%
N=c1c(S(=O)(=O)c2ccccc2)cc2c(=O)n3ccccc3nc2n1Cc1ccco1	18.6%
CC(NC(=O)CSc1nc2ccccc2c(=O)n1CCCO)c1ccccc1 (centres unmarked)	-0.931%
C#CCSc1nc(N)c2c(n1)OC(N)=C(C#N)C2c1cccnc1 (centres unmarked)	4.59%

SMILES	hERG current change (%, negative = inhibition) at 1uM
Cn1cc(CN2CCC(n3nccc3NC(=O)c3ccccc3Cl)CC2)cn1	-4.32%
CC1(C)C(=O)C2(CCCCC2)C(=O)OC1C(=O)c1ccccc1 (centres unmarked)	6.81%
CC(=O)N1CCN(CCN=CC2=C(O)CC(c3ccco3)CC2=O)CC1 (centres unmarked)	2.39%
CC(C)(C)N(CC#CCC(O)(c1ccccc1)C1CCCC1)CCO (centres unmarked)	15.6%
O=C(NCc1ccc2c(c1)OCO2)c1cc(-c2ccccc2Cl)on1	12.4%
CSCC(C)N1CCC(CO)(CCc2ccccc2)CC1 (centres unmarked)	13.9%
COc1ccc(N2CCN(CCOc3ccc4c(C)cc(=O)oc4c3)CC2)cc1	-37.8%
COc1ccc(CNC(=O)COC(=O)CC2CC3CCC2C3)cc1OC (centres unmarked)	6.66%
Cc1nonc1CC(=O)N1CCCC(C(=O)c2cccc(C(F)(F)F)c2)C1 (centres unmarked)	-20.6%
CCCCCCCC[n+]1cccc2c3ccccc3ccc21.[I-]	-92%
CCOC(=O)C1(CCOc2ccccc2)CCN(Cc2cc(OC)c(O)c(OC)c2)CC1	-66.6%
COc1ccc(-c2cc(-c3ccc(C)cc3)nc(SCc3nnc(-c4ccccc4)o3)c2C#N)cc1OC	8.98%
COc1ccc(O)c(CN2CCN(CCCc3ccccc3)C(CCO)C2)c1 (centres unmarked)	-21.7%
O=c1[nH]c(=O)c2nc3ccccc3nc2[nH]1	2.78%
COc1ccc(NC2CCCN(C(=O)CSc3ccccc3)C2)cc1 (centres unmarked)	8.31%
CCc1ccc(N2C(=O)CC(N3CCN(Cc4ccc5c(c4)OCO5)CC3)C2=O)cc1 (centres unmarked)	-1.13%
Cc1cccn2c(=O)c(C=Nc3ccccc3)c(NCCO)nc12	6%
N#Cc1ccc(Cn2ccnc2C(=O)Nc2ccccc2)cc1	-86.8%
CCOC(=O)C1CCN(C(=O)N(CC)CC)CC1	3.77%
CN1CCN(c2ccccc2NC(=O)Cc2ccc(Cl)cc2)CC1	-59.4%
